The values below come from PubChem BioAssay AID651597 (National Center for Advancing Translational Sciences (NCATS), 2012).

Out of some 1,100 compounds screened, about 390 (35%) were called active. Not shown: some 30% with an inconclusive outcome. The call rests on the fitted dose curve; in most records, active means well fitted inhibition curve with a large enough effect; inconclusive means small, poorly fitted or top-dose-only effect; inactive means flat fitted curve, though single readings scatter. The list shows a part of the results.
Potency means the concentration at half of the fitted maximal effect.

For this assay, the target named is Luciferin 4-monooxygenase (Photinus pyralis) (UniProt P08659). As to the kind of experiment: qHTS of Nrf2 Activators: Hit Validation in Secondary FLuc Assay. Further: nearly all actives have a fitted effect of over 65% in size. As to conditions: firefly luciferase inhibition counter-screen, luminescence; series mostly up to 57.5 µM. The essentials: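 Counter-screen on purified firefly luciferase with ATP and D-luciferin at Km concentrations; compounds flagged if they inhibit the enzyme, indicating possible reporter stabilization rather than ARE activation.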
(In general: In qHTS, concentration-response curves come from the screen itself.)
Take `O=C(CC1S/C(=N/N=C/c2ccco2)NC1=O)Nc1ccccc1` (stereo not given): the Potency result is “inactive”.
The entry for `Cc1nc2ccccc2c(=O)n1NCc1cc(Br)cs1` is “inactive”; for `O=C(/C=C/c1ccco1)Nc1cccnc1Cl` it is 6.01 µM (active); for `C(=Cc1cnnc2ccccc12)c1ccccc1` it is 3.38 µM (active).
On to `CC1CCc2c(cc(-c3ccccc3)n2-c2ccc(C(=O)NC(C)C)cc2)C1` (stereo not given), for which the Potency entry was “inactive”.
The figure for `O=c1nc2c(-c3ccccc3F)n[nH]n2c2ccccc12` is 7.57 µM (active).
Consider `Cc1csc(NC(=O)c2cc(-c3ccco3)nc3ccccc23)n1`, for which the Potency was 5.36 µM (active).
Then `CCC/C(=N\NC(=O)c1ccco1)c1ccc(Cl)s1`, with “inactive”.
Then `S=c1[nH]nc(-c2ccc(Cl)cc2)n1/N=C/C=C/c1ccco1`, with 10.7 µM (active); and `COc1ccc(O)c(-c2cc(-c3ccc(F)cc3)n[nH]2)c1`, with 4.78 µM (active); and `O=C(/C=C/c1ccco1)Nc1ccc2nn(-c3ccccc3)nc2c1`, with 9.53 µM (active).
Then `Cc1cc(Br)cn2c(Cc3ccccc3)c(-c3ccco3)nc12`, with 9.53 µM (active); and `COc1cc(/C=N/Nc2nc3ccccc3s2)ccc1OC(=O)c1ccccc1F`, with 5.36 µM (active); and `COC(=O)c1sccc1NC(=O)c1ccc(OC)c(OC)c1`, with “inactive”.
Take `COc1ccccc1NC(=O)c1ccc(Cl)c(S(=O)(=O)NCc2ccco2)c1`: the Potency result was “inactive”.
The figure for `c1ccc(C2=Nn3c(nnc3-c3ccco3)SC2)cc1` is 26.9 µM (active).
The entry for `O=C(COC(=O)/C=C/c1ccco1)NCc1ccccc1Cl` is “inactive”; for `Cc1nc2nc(-c3ccccc3)nn2c(C)c1Cl` it is 3.38 µM (active).
The figure for `COc1ccc(Cl)cc1C(=O)O/N=C(\N)c1ccc(Cl)cc1` is 9.53 µM (active); for `Cc1sc2ncnc(SCc3ccco3)c2c1C` it is “inactive”.
As for `O=C(/C=C/c1ccco1)NCC(=O)N/N=C/c1ccc(Cl)cc1`, the Potency entry is “inactive”.
Then `O=C(CCS(=O)(=O)c1ccccc1)Nc1nc2ccc(F)cc2s1`, with “inactive”; and `CNc1ccccc(C(=O)/C=C/c2ccccc2OC)c1=O`, with 5.36 µM (active); and `CN1CCN(C(=O)/C=C/c2ccc([N+](=O)[O-])o2)CC1`, with “inactive”.
The entry for `O=c1cc(-c2cccc(Br)c2)oc2cccc(O)c12` is “inactive”; for `c1ccc2c(-c3nc4ncccc4o3)cccc2c1` it is 13.5 µM (active); for `N#C/C(=C(/O)c1ccco1)c1nc2ccccc2[nH]1` it is 3.79 µM (active).
The entry for `Cc1cccc(C)c1OCC(=O)N/N=C/C=C/c1ccco1` is “inactive”.
As to `Cc1ccc(S(=O)(=O)c2cc3ccccc3oc2=O)cc1`, the Potency entry is “inactive”.
As to `COc1cccc(/C=C2/CCC(CN(C)C)C2=O)c1` (stereo not given), the Potency is 1.51 µM (active).
The figure for `NS(=O)(=O)c1ccc(O)c(NC(=O)c2ccc([N+](=O)[O-])o2)c1` is 16.9 µM (active); for `O=C(Nc1nnc(-c2ccccc2F)s1)Nc1ccccc1F` it is “inactive”.
For the molecule `COc1cc2c(cc1NC(=O)c1ccccc1F)CCCC2`, the Potency is 8.49 µM (active).
For `COc1ccc(-c2cc3ccccc3c(=O)o2)cc1`, the Potency is 0.478 µM (active).
As to `Nc1c(C(=O)C2CC2)sc2nc(-c3cccs3)cc(C(F)(F)F)c12`, the Potency entry is “inactive”.
The entry for `CC(=O)Nc1nc2cccc([N+](=O)[O-])c2s1` is “inactive”; for `O=C(OCC(=O)N1CCCC1)c1cc([N+](=O)[O-])ccc1Cl` it is “inactive”.
Consider `N=c1oc2ccccc2cc1-c1nc(-c2ccccc2)cs1`, for which the Potency is 2.69 µM (active).
Regarding `CSc1nsc(SC)c1C(=O)Nc1ccc(Cl)cc1`, the Potency entry was “inactive”.
The entry for `O=C(COCc1cc(-c2cccs2)on1)Nc1cc(Cl)ccc1O` is “inactive”; for `O=C(Nc1ccc(Br)c(C(F)(F)F)c1)c1ccccc1` it is 9.53 µM (active); for `O=C1CC(C(=O)Nc2ccc(Br)cc2)S/C(=N\N=C\c2ccco2)N1` (stereo not given) it is “inactive”.
On to `CNc1ccc(-c2nc(-c3ccco3)no2)cc1[N+](=O)[O-]`, for which the Potency is 0.0849 µM (active).
Then `CC(=NNc1ccc2ccccc2n1)c1ccccc1O`, with 0.0169 µM (active); and `O=[N+]([O-])c1ccccc1/C=C/C=N/n1c(-c2ccco2)n[nH]c1=S`, with 7.57 µM (active).
On to `Cn1ccsc1=NC(=O)c1ccc([N+](=O)[O-])o1`, for which the Potency entry is “inactive”.
The figure for `COc1cccc(-c2nc(-c3ccccc3)no2)c1` is 0.151 µM (active); for `O=C1/C(=C\c2ccc(Cl)cc2)CCC1CNc1ccc(Cl)cc1` (stereo not given) it is 19 µM (active); for `[O-][n+]1onc2c1CCc1c-2nn(-c2ccccc2Cl)[n+]1[O-]` it is “inactive”.
The figure for `Cc1[nH]c2ccccc2c1N=Nc1ccccc1F` is 19 µM (active); for `Brc1cc2c(cc1/C=N/Nc1nc3ccccc3s1)OCO2` it is 2.69 µM (active); for `C(=N\Nc1nc2ccccc2[nH]1)/c1c[nH]c2ccccc12` it is 1.35 µM (active).
Then `COc1ccc(N2CCCC2)c(NC(=O)c2ccc([N+](=O)[O-])o2)c1`, with “inactive”.
Turning to `Oc1ccc2ccccc2c1N=Nc1ccccn1`, the Potency is 10.7 µM (active).
The entry for `CS(=O)(=O)N1CCN(c2ccccc2NC(=O)c2ccc([N+](=O)[O-])o2)CC1` is “inactive”.
Take `c1ccc(Cc2c(-c3ccco3)nc3c4ccccc4ccn23)cc1`: the Potency was 0.601 µM (active).
Then `Cc1cc(N2CCOCC2)n2nc(-c3cccc(F)c3)cc2n1`, with “inactive”; and `Cn1c(=O)oc2cc(NC(=O)CCl)ccc21`, with “inactive”; and `O=C1C=C(Nc2cccc(Cl)c2)CC(c2ccco2)C1` (stereo not given), with “inactive”.
The figure for `O=C(Nc1cc(-c2nc3cc(Cl)ccc3o2)ccc1Cl)c1ccco1` is 6.01 µM (active); for `CCOC(=O)c1ccc(NC(=O)c2nc(S(=O)(=O)Cc3ccccc3)ncc2Cl)cc1` it is 1.69 µM (active).
The entry for `NC(=O)c1ccsc1NC(=O)COC(=O)[C@@H]1CCCN1C(=O)c1cccs1` is “inactive”.
For the molecule `CC(C)(C)OC(=O)NCCC(=O)N/N=C/c1cccc2cccnc12`, the Potency result is “inactive”.
Then `Cc1ccc2oc(-c3cccc(NC(=O)c4ccc(Br)o4)c3)nc2c1`, with 8.49 µM (active); and `Brc1cc(Br)c2nc(-c3cccs3)ccc2c1`, with 3.01 µM (active).
Then `NC(=O)c1c(NC(=O)c2ccco2)sc2c1CCC2`, with 2.13 µM (active).
Then `Clc1ccsc1-c1csc(-c2cccnc2)n1`, with 3.38 µM (active); and `COC1=C(C)C(O)=C(C(=O)/C=C/c2ccccc2)C(=O)C1(C)C`, with “inactive”.
With `COc1ccccc1NC(=O)CSc1ccc(-c2ccco2)nn1`, the Potency was 15.1 µM (active).
In the case of `O=C(N=Nc1c(O)[nH]c2ccccc12)c1ccco1`, the Potency is 3.01 µM (active).
The entry for `O=c1oc2ccc(Cl)cc2nc1/C=C(\O)c1ccco1` is “inactive”; for `Nc1ccccc1C=C1Cc2ccccc2C1=O` it is 0.426 µM (active); for `COc1ccc(NC(=O)CSc2ccc(-c3ccco3)nn2)cc1OC` it is 15.1 µM (active).
On to `O=C(Nc1ccccc1F)c1cc(-c2ccco2)nc2ccccc12`, for which the Potency is 10.7 µM (active).
The entry for `Cc1ccc(S(=O)(=O)CCSC(=N)N)cc1` is “inactive”; for `O=C1N/C(=N\N=C\c2ccco2)SC1Cc1ccc(F)cc1` (stereo not given) it is “inactive”.
The entry for `CS(=O)(=O)Cc1nc2ccccc2oc1=O` is “inactive”; for `Cc1c(CN(C)C)c2c(n1C)C(=O)c1ccc(Br)cc1-2` it is “inactive”.
Then `O=C1/C(=C/c2ccccc2)CCc2ccc(Cl)nc21`, with 10.7 µM (active).
As to `COc1cccc(-c2nc3n(n2)CCc2ccccc2-3)c1`, the Potency is 0.953 µM (active).
For the molecule `C[n+]1c2n(c3ccccc31)N=C(c1ccccc1)CS2`, the Potency entry is “inactive”.
Then `CCCNC(=O)c1ccc(S(=O)(=O)c2ccc(OC)cc2)c([N+](=O)[O-])c1`, with “inactive”; and `Fc1ccc2nc(Nc3nc4c(F)cc(F)cc4s3)sc2c1`, with 6.75 µM (active); and `Cc1csc2nc(NC(=O)c3ccccc3)sc(=O)c12`, with 2.39 µM (active).
Turning to `Cc1ccc(/C=C/C(=O)Nc2ccc([N+](=O)[O-])c(NC(=O)/C=C/c3ccc(C)o3)c2)o1`, the Potency was 1.2 µM (active).
The entry for `Cc1ccc(/C=C/C(=O)OCC(=O)Nc2cccnc2Cl)o1` is “inactive”.
The entry for `CC(=O)c1cc2c(cc1NC(=O)CSc1nc3ccccc3o1)OCO2` is “inactive”.
Then `Cc1ccc(Cn2c(/C=C/c3ccco3)nc3ccccc32)cc1`, with 6.01 µM (active).
As to `COc1ccc(Cl)cc1NC(=O)c1cc(-c2ccco2)on1`, the Potency result is “inactive”.
With `Clc1ccc2c(NCc3ccccn3)ncnc2c1`, the Potency result is “inactive”.
Then `Cc1ccc(N=C/C(C(=O)C(F)(F)F)=C(\O)c2ccco2)cc1Cl`, with 3.01 µM (active).
As for `Clc1ccc(C=Cc2ccccn2)c(Cl)c1`, the Potency is 0.338 µM (active).
`CN1C2CCC1/C(=C\c1ccc(F)cc1)C(=O)/C2=C/c1ccc(F)cc1`: the Potency result is “inactive”.
The figure for `CCCn1c(-c2cccs2)nc2nc3ccccc3nc21` is 12 µM (active); for `O=C(Nc1ccc(OC(F)F)cc1)c1ncc(Cl)c(Cl)c1Cl` it is “inactive”; for `O=C(Nc1nc2ccccc2[nH]1)c1ccc(Cl)c([N+](=O)[O-])c1` it is 2.69 µM (active).
In the case of `NC(=O)N/N=C/c1ccccc1OC(=O)c1ccccc1Br`, the Potency is 10.7 µM (active).
Then `Cc1ccc(C(=O)N/N=C/c2ccc(-c3ccc(Br)cc3[N+](=O)[O-])o2)o1`, with 3.79 µM (active); and `Cc1cc(NC(=S)NC(=O)c2ccco2)c2ccccc2n1`, with “inactive”; and `CSc1nsc(SC)c1NC(=O)Nc1ccccn1`, with “inactive”.
Then `CC(=O)Nc1ccc(O)c(-c2nc3ccccc3s2)c1`, with 2.13 µM (active).
The entry for `CCOCCCNC(=O)c1ccc(-n2c(-c3ccccc3)cc3c2CCC(C)C3)cc1` (stereo not given) is “inactive”.
For `O=C(NC(=S)Nc1cccc2cccnc12)c1cccs1`, the Potency is 0.953 µM (active).
Then `CN(Cc1ccccc1)C(=O)c1ccc([N+](=O)[O-])o1`, with “inactive”.
Then `Cc1nc(C)c(C(=O)N/N=C/c2ccco2)s1`, with “inactive”.
Then `Cn1c(/C(C#N)=C(\O)c2cc(Cl)sc2Cl)nc2ccccc21`, with “inactive”; and `CC(C)=NNc1cnnc2ccc([N+](=O)[O-])cc12`, with 10.7 µM (active); and `O=Cc1c(Sc2ccccn2)nc2ccccn2c1=O`, with “inactive”.
Turning to `Cc1ccc(S(=O)(=O)c2nc(S(C)(=O)=O)sc2N2CCN(C)CC2)cc1`, the Potency entry was “inactive”.
The entry for `COC(=O)c1sccc1NC(=O)c1c(C)noc1C` is “inactive”.
